# Laboratory results reported in PubChem BioAssay (NCATS).
# Values joined by “and” are separate entries in the source; they are usually repeats but may differ in a detail not shown here. Equal entries are not always repeated. Records with an inconclusive call do not appear. Where a call stands in place of a potency, no number is given. Active and inactive are the calls of the source. Unless noted, calls follow the shape of the dose curve; as a rule, active = well fitted curve in the direction sought with a large enough effect; inconclusive = small, poorly fitted or top-dose-only effect, or another doubt; inactive = no such curve, though single readings can be large; an effect the other way counts as inactive or inconclusive.
# Key:
# [1] = system: Zika virus NS2B-NS3 protease (unlinked complex); assay: Primary screen GU Rhodamine qHTS for Zika virus inhibitors: Unlinked NS2B-NS3 protease assay (AID 1347159); also: nearly all actives have a fitted effect of over 60% in size; also: potency is read from the fitted curve at half-maximal effect
# In short: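 Noncovalent NS2B hydrophilic domain/NS3 protease complex (25 nM final) in 10 mM Tris-HCl pH 8.0, 0.01% Tween 20, preincubated 15 min with compounds (up to 114 microM), then 1.5 microM Rhodamine110 substrate. Fluorescence change over 15 min fitted to 4-parameter Hill.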
# [2] = system: Zika virus NS2B-NS3 protease (linked construct); assay: Primary screen NINDS Rhodamine qHTS for Zika virus inhibitors (AID 1347160); also: nearly all actives have a fitted effect of over 55% in size; also: potency is read from the fitted curve at half-maximal effect
# In short: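 Purified NS2B-NS3 protease with the NS2B hydrophilic domain joined by a flexible linker (25 nM) in 10 mM Tris-HCl pH 8.0, 0.01% Tween 20, preincubated 15 min at RT with compound; Rhodamine110 peptide substrate 1.5 µM; fluorescence change over 15 min; 4-parameter Hill fit.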
# [3] = biological target: Calcium and integrin-binding protein 1 (Homo sapiens) (UniProt Q99828); assay: Primary qHTS for Identification of Calcium Integrin Binding Protein 1 (CIB1) Competitor (AID 1508620);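 also: GST tagged CIB1 binding a fluorescein labelled alphaIIb integrin peptide tracer; top concentration of the series differs between compounds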
# Calcium and integrin-binding protein 1 (Homo sapiens), sequence (Q99828 whole entry, looked up): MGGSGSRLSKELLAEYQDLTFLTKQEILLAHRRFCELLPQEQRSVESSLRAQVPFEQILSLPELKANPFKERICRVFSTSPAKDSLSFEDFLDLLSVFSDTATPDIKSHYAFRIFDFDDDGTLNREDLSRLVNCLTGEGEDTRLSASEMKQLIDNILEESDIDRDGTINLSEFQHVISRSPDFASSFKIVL
# In short: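 Fluorescence polarization competition: CIB1-GST (1 uM final) preincubated with compound 15 min at room temperature, then FITC-labeled alphaIIb peptide (100 nM final) added for another 15 min. Polarization read at Ex 480/Em 540.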
# [4] = Primary qHTS for inhibitors of nuclear receptor binding SET domain protein 2 (NSD2) in an isogenic RCH-ACV NSD2 p.E1099K mutant (9B) (AID 1645876); also: potency is read from the fitted curve at half-maximal effect; nearly all actives have a fitted effect of over 70% in size
# [5] = Primary qHTS for inhibitors of nuclear receptor binding SET domain protein 2 (NSD2) in an RCH-ACV wild type WT cells (2C) (AID 1645877); also: potency is read from the fitted curve at half-maximal effect; nearly all actives have a fitted effect of over 70% in size
# [6] = biological target: Glutathione peroxidase 1 (Homo sapiens) (UniProt P07203); assay: Primary qHTS Assay for Inhibitors of Recombinant Selenoprotein Glutathione Peroxidase 1 (GPX1) (AID 1845191); also: nearly all actives have a fitted effect of over 65% in size
# Glutathione peroxidase 1 (Homo sapiens), sequence (P07203 whole entry, looked up): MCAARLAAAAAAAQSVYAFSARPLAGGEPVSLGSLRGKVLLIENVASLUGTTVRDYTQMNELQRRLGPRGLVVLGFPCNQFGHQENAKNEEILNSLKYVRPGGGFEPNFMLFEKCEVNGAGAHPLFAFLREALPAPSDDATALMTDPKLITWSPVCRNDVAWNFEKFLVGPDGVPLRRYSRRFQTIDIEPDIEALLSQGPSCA
# In short: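 Recombinant GPX1 (10 nM final) was preincubated with compound for 30 min at room temperature, then reacted with 1 mM GSH, 0.5 mM CHP, 0.5 mM NADPH and 100 nM glutathione reductase; NADPH fluorescence (340/450 nm) was read at 0 and 15 min.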
# [7] = biological target: Phospholipid hydroperoxide glutathione peroxidase GPX4 (Homo sapiens) (UniProt P36969); assay: Primary qHTS Assay for Inhibitors of Recombinant Selenoprotein Glutathione Peroxidase 4 (GPX4) (AID 1845192); conditions: outcome: dose series up to 50 µM unless noted; also: nearly all actives have a fitted effect of over 65% in size; also: potency is read from the fitted curve at half-maximal effect
# Phospholipid hydroperoxide glutathione peroxidase GPX4 (Homo sapiens), sequence (P36969 whole entry, looked up): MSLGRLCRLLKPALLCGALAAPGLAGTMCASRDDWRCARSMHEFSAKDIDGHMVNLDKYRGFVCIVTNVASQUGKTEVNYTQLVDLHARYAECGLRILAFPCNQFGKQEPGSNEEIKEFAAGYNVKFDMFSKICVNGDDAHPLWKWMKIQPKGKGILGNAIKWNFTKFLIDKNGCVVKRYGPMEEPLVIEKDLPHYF
# In short: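 GR-coupled readout: 100 nM GR, 1 mM GSH, 0.5 mM NADPH; NADPH fluorescence (ex 340/em 450 nm) read at t=0 and after 15 min RT. GPX4 200 nM, preincubated 30 min with compound; substrate 0.5 mM CHP.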
# [8] = biological target: Luciferin 4-monooxygenase (Photinus pyralis) (UniProt P08659); assay: Primary firefly luciferase (FLuc) qHTS assay for identification of artifact compounds. (AID 1845220); also: nearly all actives have a fitted effect of over 60% in size
# In short: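 Reaction readout was CCD-imaged luminescence, taken 5 min after adding 10 nM purified firefly enzyme to compound-treated wells holding 10 uM luciferin and ATP in pH 7.6 buffer.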
# [9] = system: Nanoluciferase (engineered Oplophorus gracilirostris luciferase); assay: Primary Nanoluciferase (NLuc) qHTS assay for identification of artifact compounds. (AID 1845222);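 also: NLuc secreted into diluted conditioned medium of S16 cells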
# In short: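 Concentration-response data were obtained by luminescence after 5 min with Nano-Glo substrate at 1:100. The enzyme was diluted S16 NLuc-expressing cell medium, preincubated with compound for 15 min at RT. Curves were fitted with a 4-parameter Hill model.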
# HaCat = assay: Cytotoxic Profiling of Annotated Libraries Using Quantitative High-Throughput Screening (AID 1296008); conditions: Five cell lines viability, CellTiter-Glo ATP luminescence, 48-72 h; max response: stronger effect = lower value; also: nearly all actives have a fitted effect of over 60% in size; also: potency is read from the fitted curve at half-maximal effect
# In short: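 Compounds were pin-transferred onto cells and incubated 48 or 72 hr at 37 degree Celsius, 95% humidity. CellTiter-Glo was added, plates sat 10 min at room temperature, then ATP-coupled luminescence was imaged as the viability read-out.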
# C33A = assay: Primary qHTS to identify gynecologic anti-cancer compounds using libraries of approved drugs and bioactive compounds (AID 1345084); conditions: Gynecologic cancer cell panel viability, ATPlite luminescence, 48 h; series mostly up to 57.5 µM; also: nearly all actives have a fitted effect of over 55% in size
# In short: (§1)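 Cells, 1,000 per well, were allowed to settle for 16 h at 37 C before compound addition. Five concentrations were tested for 48 h, and viability was read by ATPlite luminescence after 15 min at room temperature.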
# CASKI = assay: as above; conditions: Gynecologic cancer cell panel viability, ATPlite luminescence, 48 h; series mostly up to 57.5 µM
# In short: as §1
# Es-2 = assay: as above; conditions: Gynecologic cancer cell panel viability, ATPlite luminescence, 48 h; series mostly up to 57.5 µM
# In short: as §1
# HeLa = assay: as above; conditions: Gynecologic cancer cell panel viability, ATPlite luminescence, 48 h; series mostly up to 57.5 µM
# In short: as §1
# Hek293T = assay: as above; conditions: Gynecologic cancer cell panel viability, ATPlite luminescence, 48 h, control line for the selectivity index; series mostly up to 57.5 µM
# In short: as §1
# JEG-3 = assay: as above; conditions: Gynecologic cancer cell panel viability, ATPlite luminescence, 48 h; series mostly up to 57.5 µM
# In short: as §1
# OV90 = assay: as above; conditions: Gynecologic cancer cell panel viability, ATPlite luminescence, 48 h; series mostly up to 57.5 µM
# In short: as §1
# Tov-21-G = assay: as above; conditions: Gynecologic cancer cell panel viability, ATPlite luminescence, 48 h; series mostly up to 57.5 µM
# In short: as §1
# Tov112D = assay: as above; conditions: Gynecologic cancer cell panel viability, ATPlite luminescence, 48 h; series mostly up to 57.5 µM
# In short: as §1
# [10] = qHTS drug screen for cell cycle checkpoint inhibitors in PARPi-resistant BRCA-mutant ovarian cancer cell lines. (AID 1963452; calls by dose curve); conditions: PEO1/OlaR viability, CellTiter-Glo luminescence, 96 h, stronger effect = lower value
# In short: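 PEO1, PEO4 and PEO1/OlaR ovarian cancer cells, 600 per well, exposed 96 h at 37C to a dilution series. Viability read by CellTiter-Glo luminescence, normalized to DMSO and empty wells; activity summarized as Z-AUC.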
structure (smiles),measurement,setting,value
OCC(CO)(CO)NCC(O)Cn1c2ccc(Cl)cc2c2cc(Cl)ccc21 (centres undefined),Potency,[1],inactive
same,Potency,[2],inactive
same,outcome,[3],inactive
same,Potency,[4],20.5 µM (active)
same,Potency,[5],20.5 µM (active)
same,Potency,[6],inactive
same,Potency,[7],inactive
same,Potency,[8],inactive
same,Potency,[9],inactive
same,max response,HaCat,1.65% (inactive)
same,Potency,C33A,inactive
same,Potency,CASKI,inactive
same,Potency,Es-2,inactive
same,Potency,HeLa,inactive
same,Potency,Hek293T,inactive
same,Potency,JEG-3,inactive
same,Potency,OV90,inactive
same,Potency,Tov-21-G,inactive
same,Potency,Tov112D,inactive
Cn1nccc1Nc1nccc(-c2ccn([C@H](CO)c3ccc(Cl)c(F)c3)c(=O)c2)n1,Potency,[1],inactive
same,Potency,[2],inactive
same,outcome,[3],inactive
same,Potency,[4],7.28 µM (active) and 7.42 µM (active)
same,Potency,[5],10.3 µM (active) and 8.33 µM (active)
same,Potency,[7],inactive
same,Potency,[8],inactive
same,Z-AUC,[10],-0.731 (inactive)
same,Z-AUC,[10]; measured here: PEO1 parental Z-AUC,-0.241
same,Z-AUC,[10]; measured here: PEO4 Z-AUC,-0.296
same,Potency,C33A,inactive
same,Potency,CASKI,inactive
same,Potency,Es-2,inactive
same,Potency,Hek293T,inactive
same,Potency,Tov-21-G,inactive
same,Potency,Tov112D,inactive
CC1CCN(C(c2ccc(F)cc2)c2ccc(C(C)C(=O)O)cc2-c2ccc(C(F)(F)F)cc2)CC1 (centres undefined),Potency,[1],1.58 µM (active)
same,Potency,[2],3.16 µM (active)
same,outcome,[3],inactive
same,Potency,[4],14.5 µM (active)
same,Potency,[5],11.5 µM (active)
same,Potency,[6],inactive
same,Potency,[7],inactive
same,Potency,[8],inactive
same,Potency,[9],inactive
same,max response,HaCat,1.13% (inactive)
same,Potency,C33A,inactive
same,Potency,CASKI,inactive
same,Potency,Es-2,inactive
same,Potency,JEG-3,inactive
same,Potency,OV90,inactive
same,Potency,Tov-21-G,inactive
same,Potency,Tov112D,inactive
Cc1ccc(CCCO)c(NCc2ccc3nc(NCCCN4CCOCC4)n(Cc4nc(C)ccc4O)c3c2)c1,Potency,[1],inactive
same,Potency,[2],inactive
same,outcome,[3],inactive
same,Potency,[4],12.9 µM (active)
same,Potency,[5],11.5 µM (active)
same,Potency,[6],inactive
same,Potency,[7],inactive
same,Potency,[9],inactive
same,max response,HaCat,-12.2% (inactive)
same,Potency,C33A,inactive
same,Potency,CASKI,inactive
same,Potency,Es-2,inactive
same,Potency,HeLa,inactive
same,Potency,Hek293T,inactive
same,Potency,JEG-3,inactive
same,Potency,Tov-21-G,inactive
same,Potency,Tov112D,inactive
N#Cc1c[nH]c2c(C(=O)N3CCN(CCc4ccc(F)cc4)CC3)cccc12,Potency,[1],inactive
same,outcome,[3],inactive
same,Potency,[6],inactive
same,Potency,[7],inactive
same,Potency,[8],inactive
same,Potency,[9],inactive
same,max response,HaCat,-7.89% (inactive)
same,Potency,C33A,inactive
same,Potency,CASKI,inactive
same,Potency,Es-2,inactive
same,Potency,HeLa,inactive
same,Potency,Hek293T,inactive
same,Potency,JEG-3,inactive
same,Potency,OV90,inactive
same,Potency,Tov-21-G,inactive
same,Potency,Tov112D,inactive
CCC[C@@H](NC(=O)N1C(=O)C(CC)(CC)[C@@H]1Oc1ccc(C(=O)N2CCN(C)CC2)cc1)c1ccc2c(c1)OCO2,Potency,[1],inactive
same,Potency,[2],inactive
same,outcome,[3],inactive
same,Potency,[6],inactive
same,Potency,[7],inactive
same,Potency,[8],inactive
same,Potency,[9],inactive
same,outcome,HaCat,inactive
same,Potency,C33A,inactive
same,Potency,CASKI,inactive
same,Potency,Es-2,inactive
same,Potency,HeLa,inactive
same,Potency,Hek293T,inactive
same,Potency,JEG-3,inactive
same,Potency,OV90,inactive
same,Potency,Tov-21-G,inactive
same,Potency,Tov112D,inactive
CCC(=O)c1cc(-c2ccc(Cl)cc2)n(-c2ccc(S(N)(=O)=O)cc2)c1C,Potency,[1],inactive
same,Potency,[2],inactive
same,outcome,[3],inactive
same,Potency,[4],23 µM (active)
same,Potency,[5],16.3 µM (active)
same,Potency,[6],inactive
same,Potency,[7],inactive
same,Potency,[8],inactive
same,Potency,[9],inactive
same,Potency,C33A,inactive
same,Potency,CASKI,inactive
same,Potency,Es-2,inactive
same,Potency,HeLa,inactive
same,Potency,Hek293T,inactive
same,Potency,JEG-3,inactive
same,Potency,OV90,inactive
same,Potency,Tov-21-G,inactive
same,Potency,Tov112D,inactive
N#CCC(C1CCCC1)n1cc(-c2ncnc3[nH]ccc23)cn1 (centres undefined),Potency,[1],inactive
same,Potency,[2],inactive
same,outcome,[3],inactive
same,Potency,[4],12.9 µM (active)
same,Potency,[5],20.5 µM (active)
same,Potency,[7],18 µM (active)
same,Potency,[8],inactive
same,Potency,[9],inactive
same,outcome,HaCat,inactive
same,Potency,C33A,inactive
same,Potency,CASKI,inactive
same,Potency,Es-2,inactive
same,Potency,HeLa,inactive
same,Potency,Hek293T,inactive
same,Potency,JEG-3,inactive
same,Potency,OV90,inactive
same,Potency,Tov-21-G,inactive
same,Potency,Tov112D,inactive
CN(C)CCCNc1nc(CN2CCN(C(c3ccc(Cl)cc3)c3ccc(Cl)cc3)CC2)nc2ccccc12,Potency,[1],inactive
same,Potency,[2],inactive
same,outcome,[3],inactive
same,Potency,[4],9.16 µM (active)
same,Potency,[5],7.28 µM (active)
same,Potency,[7],inactive
same,Potency,[8],inactive
same,Potency,[9],inactive
same,Potency,C33A,inactive
same,Potency,CASKI,inactive
same,Potency,Es-2,inactive
same,Potency,HeLa,inactive
same,Potency,Hek293T,inactive
same,Potency,JEG-3,inactive
same,Potency,Tov-21-G,inactive
same,Potency,Tov112D,inactive
Cc1ccccc1C(=O)Nc1ccc(C(=O)N2CCC[C@@H](O)c3cc(Cl)ccc32)c(C)c1,Potency,[1],inactive
same,Potency,[2],inactive
same,outcome,[3],inactive
same,Potency,[6],inactive
same,Potency,[7],inactive
same,Potency,[8],inactive
same,Potency,[9],inactive
same,max response,HaCat,-22.4% (inactive)
same,Potency,C33A,inactive
same,Potency,CASKI,inactive
same,Potency,Es-2,inactive
same,Potency,HeLa,inactive
same,Potency,Hek293T,inactive
same,Potency,JEG-3,inactive
same,Potency,OV90,inactive
same,Potency,Tov-21-G,inactive
same,Potency,Tov112D,inactive
COc1cccc(CNC(=O)Nc2nc(-c3ccncc3)cs2)c1,Potency,[2],inactive
same,outcome,[3],inactive
same,Potency,[4],7.28 µM (active)
same,Potency,[5],1.63 µM (active)
same,Potency,[6],inactive
same,Potency,[7],inactive
same,Potency,[8],inactive
same,Potency,[9],inactive
same,max response,HaCat,-7.04% (inactive)
same,Potency,C33A,inactive
same,Potency,CASKI,inactive
same,Potency,Es-2,inactive
same,Potency,Hek293T,inactive
same,Potency,JEG-3,inactive
same,Potency,OV90,inactive
same,Potency,Tov-21-G,inactive
same,Potency,Tov112D,inactive
CC[C@H](CO)Nc1nc(Nc2cccc(-c3ccccn3)c2)c2ncn(C(C)C)c2n1,Potency,[1],inactive
same,Potency,[2],inactive
same,outcome,[3],inactive
same,Potency,[5],16.3 µM (active)
same,Potency,[6],inactive
same,Potency,[7],inactive
same,Potency,[8],inactive
same,Potency,[9],inactive
same,Potency,HaCat,18.4 µM (active)
same,Potency,C33A,inactive
same,Potency,CASKI,inactive
same,Potency,Es-2,inactive
same,Potency,HeLa,inactive
same,Potency,Hek293T,inactive
same,Potency,JEG-3,inactive
same,Potency,Tov112D,inactive
